Test in all cases: NCI-60 one-dose screen, 48 h (100 = growth as untreated, 0 = no growth, -100 = all killed)
Common to all, as to details: 10 µM unless noted

The subject of test [1] is SR leukemia.
For test [2], the system named is RPMI-8226 leukemia.
In test [3] the test system is OVCAR-8 ovarian.
In test [4] the test system is OVCAR-5 ovarian.
In test [5] the test system is OVCAR-4 ovarian.
Test [6] deals with SK-OV-3 ovarian.
The test system of test [7] is IGROV1 ovarian.
Test [8] has as its system OVCAR-3 ovarian.
Test [9] relates to NCI/ADR-RES ovarian.

In PubChem BioAssay (NCI) one finds growth data, which are given here for 14 molecules.

Each structure is given as a SMILES string. The panel holds about 83,000 compounds, 20% with a hit somewhere; the sample as a whole holds those more often.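 In brief: 96-well plates, 48 h treatment, single concentration, percent growth endpoint.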 A number with no mark means an inactive call. Active and inactive are the calls of the source. How the source made its calls: active means growth percent below 10; inactive means the rest.

For `C[C@@H](Oc1cc(C(=O)Nc2ccc(C(=O)N3CCN(C)CC3)cc2)nnc1N)c1c(Cl)ccc(F)c1Cl`, the growth in test [1] is 0.634% (active); in test [2], 36.7%; in [3], 63.1%; in [4], 75.3%; in test [5] it was 78.2%; in test [6], 66.9%. In addition, the growth is 86% in test [7], 91.6% in [8] and 76.5% in test [9].
Consider `CCCCOc1nc2cc(Cl)ccc2cc1/C=C/c1cc(/C=C/c2cc3ccc(Cl)cc3nc2OCCCC)n(-c2ccccc2)n1`, for which the growth in test [1] was 73%; in [2], 111%; in test [3], 77.8%; in test [4], 107%; in test [5] it was 111%; in test [6], 51.5%. For the same molecule, the growth in test [7] is 89.3%; in test [8], 103%; in test [9], 93.2%.
In the case of `O=C(Nc1nc2cccc(-c3ccc(CN4CCS(=O)(=O)CC4)cc3)n2n1)C1CC1`, the growth is 45.4% in test [1]; 62.5% in [2]; 58.1% in test [3]; 75.3% in test [4]; 78.4% in test [5]; 58.4% in test [6]. Moreover, the growth in test [7] is 65%; in [8], 57.5%; in [9], 90.3%.
Take `COc1ccc(-c2cc3c(C)nc(N)nc3n(C3CCC(OCCO)CC3)c2=O)cn1` (stereo unspecified): the growth in test [1] is 1.95% (active); in test [2], 3.64% (active); in test [3], -12.6% (active); in test [4] it was -18.8% (active); in [5] it was -7.57% (active); in test [6], -49.9% (active). Further, the growth in test [7] was -36.9% (active); in test [8], -10.5% (active); in test [9], -14.7% (active).
`C[C@@H](Nc1cc(F)cc(F)c1)c1cc(C(=O)N(C)C)cc2c(=O)cc(N3CCOCC3)oc12`: the growth in test [1] was 53.5%; in test [2], 84.4%; in test [3] it was 57.9%; in [4], 54.5%; in test [5], 88.2%; in test [6] it was 3.43% (active). For the same molecule, the growth in test [7] was -13.3% (active); in test [8] it was 40%; in test [9], 85.4%.
With `Cc1cc(Nc2cc(N3CCN(C)CC3)nc(Sc3ccc(NC(=O)C4CC4)cc3)n2)n[nH]1`, the growth in [1] is 16.7%; in test [2], 44.8%; in test [3], 38.6%; in [4], 29%; in test [5], 77%; in [6], 27.6%. Further, the growth in test [7] was 30.7%; in [8], 61.5%; in test [9], 73.8%.
`O=c1[nH]c([C@@H]2CCCN2)nc2c1oc1ccc(Cl)cc12`: the growth in test [1] was 34.1%; in test [2], 86.6%; in test [3], 72.9%; in test [4], 49.8%; in [5], 84.5%; in test [6], 24%. The growth is 81.3% in test [7], 65% in test [8] and 82.9% in test [9].
As for `CNC(=O)c1cccc2cc(Oc3ccnc4cc(OCC5(N)CC5)c(OC)cc34)ccc12`, the growth in test [1] is 27.6%; in test [2], 81.7%; in [3], 48.9%; in test [4], 65.3%; in test [5], 49.4%; in test [6] it was 69.8%. For the same molecule, the growth is 39.5% in test [7], 61.4% in test [8] and 76% in test [9].
Take `C[C@@H]1COC(Nc2ccc3ncnc(Nc4ccc(OCc5nccs5)c(Cl)c4)c3c2)=N1`: the growth in test [1] was 17.6%; in test [2] it was 18.8%; in [3] it was 10.4%; in [4], 59.6%; in test [5], 25.3%; in [6], -3.87% (active). The figures for the growth in test [7], in test [8] and in [9] were 0.932% (active), 31.7% and 9.99% (active), respectively.
On to `Nc1cc(C(F)(F)F)c(-c2cc(N3CCOCC3)nc(N3CCOCC3)n2)cn1`, for which the growth is -6.66% (active) in test [1]; -6.64% (active) in test [2]; -24.2% (active) in [3]; -17.3% (active) in test [4]; -11.9% (active) in test [5]; -54.8% (active) in test [6]. Further, the growth in test [7] was -44.6% (active); in test [8] it was -9.69% (active); in test [9], -20.2% (active).
`CO[C@H]1C[C@@H]2CC[C@@H](C)[C@@](O)(O2)C(=O)C(=O)N2CCCC[C@H]2C(=O)O[C@H]([C@H](C)C[C@@H]2CC[C@@H](OCCO)[C@H](OC)C2)CC(=O)[C@H](C)/C=C(\C)[C@@H](O)[C@H](OC)C(=O)[C@H](C)C[C@H](C)\C=C/C=C/C=C/1C`: the growth in test [1] is 11.3%; in [2], 35.6%; in test [3], 40.9%; in test [4], 50.8%; in [5], 26.8%; in test [6] it was 35%. The growth in test [7] was 16.3%; in test [8], 63.4%; in test [9], 57.7%.
For the molecule `C=CC(=O)N1CCC(Oc2cc3c(Nc4ccc(Cl)c(Cl)c4F)ncnc3cc2OC)CC1`, the growth in test [1] is -20.2% (active); in [2], 35%; in [3], 18.4%; in test [4], 25.3%; in test [5], 39%; in test [6], -37.4% (active). Besides, the results for the growth in test [7], in [8] and in test [9] were -44.8% (active), 19.4% and -16.8% (active), respectively.
Consider `COc1cccc2cc(-c3nc(C4CCC(C(=O)O)CC4)n4ncnc(N)c34)[nH]c12` (stereo unspecified), for which the growth in test [1] was 7.63% (active); in [2], 7.52% (active); in test [3], 1.18% (active); in test [4], 25.6%; in test [5], -23.4% (active); in test [6] it was -26% (active). The values for the growth in test [7], in [8] and in test [9] were -12.9% (active), 12.3% and 2.94% (active), respectively.
Consider `COc1ccc2c(c1)cn1c3ccc(O)cc3nc(N)c21`, for which the growth in test [1] was 3.65% (active); in [2] it was 25.4%; in test [3], 28.1%; in [4], 38.3%; in [5] it was 37.7%; in test [6], 5.03% (active). Moreover, the results for the growth in test [7], in test [8] and in [9] were 17.4%, 43% and -0.794% (active), respectively.
